Assay in all cases: NCI-60 one-dose screen, 48 h (100 = growth as untreated, 0 = no growth, -100 = all killed)
Conditions in all cases: 10 µM unless noted

Assay [1] relates to HCT-15 colon.
Assay [2] relates to SNB-75 CNS.
Assay [3] concerns SNB-19 CNS.
Assay [4] concerns U251 CNS.
Assay [5] relates to PC-3 prostate.
The test system of assay [6] is SK-MEL-5 melanoma.
Assay [7] has as its system UACC-62 melanoma.
The test system of assay [8] is LOX IMVI melanoma.
Assay [9] concerns SK-MEL-28 melanoma.
For assay [10], the system named is HT29 colon.

“And” between values parts separate entries of the source, which are not always exact repeats. Equal entries are not always repeated. This is part of a sample that, as a whole, favours compounds with a hit. Of some 83,000 tested, about 20% had one in any assay.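 Values shown are percent growth following 48 h exposure of cells in 96-well plates to a single concentration of compound; below 10 was considered active.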 The source made the active and inactive calls.

With `CCCCCCCCCCCCCCCCCC1OCC(COC(=O)O[C@@H](C(=O)O[C@H]2C[C@@]3(O)[C@@H](OC(=O)c4ccccc4)[C@@H]4[C@]5(OC(C)=O)CO[C@@H]5C[C@H](O)[C@@]4(C)C(=O)[C@H](OC(C)=O)C(=C2C)C3(C)C)[C@@H](NC(=O)c2ccccc2)c2ccccc2)O1` (some centres undefined), the growth was 99.4% (inactive) in [1]; 37.7% (inactive) in assay [2]; 49.1% (inactive) in [3]; 40.8% (inactive) in [4]; 39.9% (inactive) in assay [5]; 60.4% (inactive) in [6]. Further, the growth is 43.1% (inactive) in assay [7], 37.5% (inactive) in assay [8] and 58.4% (inactive) in assay [9].

Consider `NNC(=S)N/N=C(\C(=O)Nc1cccc(O)c1)C1C(=O)NC(=S)NC1=O`, for which, in assay [7], the growth was 90.4% [100 µM] (inactive) and 91% [100 µM] (inactive).

Take `Cc1nc2ccccc2c(=O)n1-c1ccccc1F`: the growth in assay [1] was 103% (inactive); in assay [2] it was 82.1% (inactive); in assay [3], 104% (inactive); in assay [4], 88.1% (inactive); in assay [5], 86.6% (inactive); in assay [6], 100% (inactive). Further, the growth in assay [7] was 105% (inactive); in [8] it was 103% (inactive); in [9], 111% (inactive).

For `NC1CN2CCC1CC2` (centres undefined), the growth in assay [1] is 99.3% (inactive); in [2], 73.9% (inactive); in assay [3], 101% (inactive); in [4] it was 103% (inactive); in assay [5] it was 90.7% (inactive); in assay [6], 110% (inactive). For the same molecule, the growth in assay [7] is 90.4% (inactive); in assay [8], 97.2% (inactive); in assay [9] it was 100% (inactive).

Turning to `CN(C)C(=S)SSC(=S)N(C)C`, the growth was 93.9% (inactive) and 113% (inactive) in assay [1]; 109% (inactive) and 104% (inactive) in assay [2]; 98.7% (inactive) and 98.8% (inactive) in assay [3]; 81.2% (inactive) and 75.7% (inactive) in assay [4]; 75.5% (inactive) and 91.1% (inactive) in assay [5]; 82% (inactive) in [6]. In addition, the growth in [7] is 97.4% (inactive) and 96.2% (inactive); in [8], 104% (inactive) and 108% (inactive); in assay [9], 116% (inactive) and 114% (inactive).

For `Oc1cc(N2CC2)c(O)cc1N1CC1`, the growth was 1.49% (active) in [10]; 26.8% (inactive) in assay [3]; -2.16% (active) in [4]; 25% (inactive) in [5]; -95% (active) in assay [6]; -67.2% (active) in assay [7]. Also, the growth in assay [8] is 1.44% (active); in assay [9], -50.9% (active).

For the molecule `Cc1ccccc1-n1c(/C=C\c2ccccn2)nc2ccccc2c1=O`, the growth in assay [10] was 79.7% (inactive); in [2] it was 44.9% (inactive); in assay [3], 87.9% (inactive); in assay [5], 56.5% (inactive); in [6], 73.7% (inactive); in assay [7] it was 64.5% (inactive). For the same molecule, in assay [9], the growth is 83.2% (inactive).

On to `Nc1c(Cl)c(Cl)nc(C(=O)O)c1Cl`, for which the growth in [1] was 95% (inactive); in assay [2], 71.4% (inactive); in assay [3], 95.1% (inactive); in assay [4] it was 94.2% (inactive); in assay [5], 84.9% (inactive); in assay [6], 108% (inactive). In addition, the growth is 92.4% (inactive) in assay [7], 90.7% (inactive) in assay [8] and 120% (inactive) in assay [9].

On to `COCC1OC2OC3C(COC)OC(OC4C(COC)OC(OC5C(COC)OC(OC6C(COC)OC(OC7C(COC)OC(OC8C(COC)OC(OC1C(O)C2O)C(O)C8O)C(O)C7O)C(O)C6O)C(O)C5O)C(O)C4O)C(O)C3O` (centres undefined) (tested in a mixture with another compound), for which the growth in assay [1] was 103% (inactive); in assay [2] it was 86.1% (inactive); in [3], 110% (inactive); in assay [4], 105% (inactive); in [6], 103% (inactive); in assay [7] it was 107% (inactive). The growth was 102% (inactive) in assay [8] and 112% (inactive) in assay [9].

`Nc1ccc2c(c1)Cc1cc(N)ccc1-2`: the growth in [1] was 85.3% (inactive); in assay [2] it was 74% (inactive); in assay [3], 103% (inactive); in [4] it was 94.9% (inactive); in assay [5], 84.9% (inactive); in assay [6], 95.8% (inactive). The values for the growth in [7], in assay [8] and in assay [9] were 96% (inactive), 105% (inactive) and 92.6% (inactive), respectively.

In the case of `CCCCOC(N)=O`, the growth is 101% (inactive) in assay [1]; 88.6% (inactive) in assay [2]; 98% (inactive) in assay [3]; 106% (inactive) in assay [4]; 108% (inactive) in assay [5]; 99.6% (inactive) in assay [6]. The growth in assay [8] was 104% (inactive); in [9] it was 112% (inactive).

As to `COc1cc(/C=C\[N+](=O)[O-])ccc1OCc1ccccc1`, the growth was -11.7% (active) in assay [1]; 79.2% (inactive) in assay [2]; 36.5% (inactive) in assay [3]; 5.01% (active) in assay [4]; 23% (inactive) in assay [5]; 65.2% (inactive) in assay [6]. Besides, the growth in [7] is 30.5% (inactive); in assay [8], -83.3% (active); in [9] it was 18.5% (inactive).

As to `O=C(CCCN1CCC2(CC1)C(=O)NCN2c1ccccc1)c1ccc(F)cc1`, the growth in [1] is 100% (inactive) and 78.4% (inactive); in assay [2] it was 109% (inactive) and 105% (inactive); in assay [3], 98.1% (inactive) and 66.6% (inactive); in assay [4] it was 98.6% (inactive) and 78.7% (inactive); in assay [5], 106% (inactive) and 77.6% (inactive); in assay [6], 56.9% (inactive) and -23.1% (active). The growth in assay [7] is 102% (inactive) and 65% (inactive); in assay [8], 103% (inactive) and 67.8% (inactive); in [9], 114% (inactive) and 120% (inactive).

The record behind these values is PubChem BioAssay (NCI).
